In PubChem BioAssay (Tox21):
“And” between values parts separate entries of the source, which are not always exact repeats. Identical values can stand only once. Records with an inconclusive call do not appear. Where a call stands in place of a potency, no number is given. A structure can be active in one record and inactive in another. The source made the active and inactive calls. Unless noted, calls come from the whole dose curve; as a rule, active = well fitted curve in the direction sought with a large enough effect in the repeat runs; inconclusive = weak or mixed curves; inactive = no such curve, though single readings can be large; an effect the other way counts as inactive or inconclusive.

Tests used:
[1] = biological target: Luciferin 4-monooxygenase (Photinus pyralis) (UniProt P08659); experiment: qHTS assay to identify small molecule inhibitors of firefly luciferase (AID 1224835); note: nearly all actives have a fitted effect of over 25% in size; note: potency is the fitted concentration of half-maximal effect
Luciferin 4-monooxygenase (Photinus pyralis), sequence (P08659 whole entry, looked up): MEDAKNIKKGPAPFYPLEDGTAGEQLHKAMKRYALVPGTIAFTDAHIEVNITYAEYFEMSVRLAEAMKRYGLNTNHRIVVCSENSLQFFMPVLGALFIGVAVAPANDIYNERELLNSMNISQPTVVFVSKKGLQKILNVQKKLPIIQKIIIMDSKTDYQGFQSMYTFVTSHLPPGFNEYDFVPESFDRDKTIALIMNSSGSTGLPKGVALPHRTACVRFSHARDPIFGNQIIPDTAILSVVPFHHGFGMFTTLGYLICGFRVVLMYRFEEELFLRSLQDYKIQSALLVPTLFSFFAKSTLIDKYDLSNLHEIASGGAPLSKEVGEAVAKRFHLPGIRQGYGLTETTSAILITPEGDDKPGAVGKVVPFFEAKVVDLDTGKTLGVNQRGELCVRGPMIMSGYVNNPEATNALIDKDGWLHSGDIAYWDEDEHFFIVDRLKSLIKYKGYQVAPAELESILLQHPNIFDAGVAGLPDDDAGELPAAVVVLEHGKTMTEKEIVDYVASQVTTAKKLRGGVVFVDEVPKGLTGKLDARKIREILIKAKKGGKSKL
Method in brief: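 Biochemical qHTS: compounds run as interplate titrations against purified firefly enzyme, with D-luciferin and ATP each at its KM concentration. Light output recorded by CCD imaging.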

[2] = biological target: Nuclear receptor subfamily 1 group I member 3 (Homo sapiens) (UniProt Q14994); experiment: qHTS assay to identify small molecule antagonists of the constitutive androstane receptor (CAR) signaling pathway (AID 1224838); note: nearly all actives have a fitted effect of over 40% in size
Nuclear receptor subfamily 1 group I member 3 (Homo sapiens), sequence (Q14994 whole entry, looked up): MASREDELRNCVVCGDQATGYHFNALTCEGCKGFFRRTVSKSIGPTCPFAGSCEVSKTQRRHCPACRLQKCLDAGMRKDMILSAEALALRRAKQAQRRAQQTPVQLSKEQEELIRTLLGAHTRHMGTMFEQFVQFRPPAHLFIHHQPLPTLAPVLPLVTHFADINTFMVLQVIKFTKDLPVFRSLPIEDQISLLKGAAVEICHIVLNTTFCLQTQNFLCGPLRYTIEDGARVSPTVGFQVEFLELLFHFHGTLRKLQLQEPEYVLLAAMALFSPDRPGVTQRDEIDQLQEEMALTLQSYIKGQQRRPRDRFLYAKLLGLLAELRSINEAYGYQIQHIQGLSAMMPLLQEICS
Method in brief: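 Compounds were titrated across 15 concentrations onto HepG2 cells double-stably expressing hCAR and a CYP2B6-2.2kb reporter, together with 50 nM CITCO (final). After 24 h at 37 C, luciferase activity was measured by luminescence.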

[3] = qHTS assay to identify small molecule agonists of H2AX (AID 1224845; active = well fitted activation curve with a large enough effect in the signal ratio in the repeat runs, not every such curve was filed as active; the % refers to the signal ratio)
Method in brief: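 Wild-type CHO-K1 cells, plated overnight, exposed 3hr at 37C to 15 concentrations (0.76% DMSO final). Lysed, then HTRF anti-pH2AX (S139) cryptate and anti-H2AX-d2 antibodies, 24 hr room temperature; 665/620 nm emission read.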

[4] = qHTS assay to identify small molecule agonists of the hypoxia (HIF-1) signaling pathway (AID 1224846; active = well fitted activation curve with a large enough effect in the signal ratio in the repeat runs, not every such curve was filed as active; the % refers to the signal ratio)
Method in brief: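 Steps: seed ME-180 HRE-bla cells (2,000/well, 0.5% dialyzed FBS); incubate 5 hrs at 37C; pin-transfer compounds or DMSO; incubate 17 hrs; add LiveBLAzer B/G substrate CCF4-AM; measure reporter activation by FRET.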

[5] = qHTS assay to identify small molecule agonists of H2AX - cell viability counter screen (AID 1224847; calls by dose curve; note: nearly all actives have a fitted effect of over 30% in size; note: potency is the fitted concentration of half-maximal effect)
Method in brief: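 After overnight plating of 1000 CHO-K1 cells per well, a 15-concentration compound series was applied for 3 hr at 37C. Luminescence from CellTiter-Glo, read following 30 min at room temperature, reflected cell viability.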

[6] = A CellTox Green Cytotoxicity Assay to monitor cytotoxicity in HEK293 cells - 0 hour (AID 1224869); note: nearly all actives have a fitted effect of over 50% in size
Method in brief: (§1)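 Cytotoxicity was tracked continuously in HEK293 cells by a DNA-binding dye excluded from viable cells. Compounds were transferred in DMSO 5 h after seeding; fluorescence was recorded at intervals up to 40 h.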

[7] = A CellTox Green Cytotoxicity Assay to monitor cytotoxicity in HEK293 cells - 40 hour (AID 1224871); note: nearly all actives have a fitted effect of over 45% in size; note: potency is the fitted concentration of half-maximal effect
Method in brief: as §1

[8] = qHTS assay to identify small molecule agonists of the constitutive androstane receptor (CAR) signaling pathway - cell viability counter screen (AID 1224836); note: nearly all actives have a fitted effect of over 45% in size
Method in brief: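 Multiplexed viability check: HepG2-CYP2B6-hCAR cells, 15-point compound dosing, 0.75 uM PK11195 final, 23 h at 37 C, CellTiter-Fluor fluorescence.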

[9] = qHTS assay to identify small molecule antagonists of the estrogen related receptor signaling pathway with the pleiotropic PPARgamma coactivator (PGC) from Tox21 10K library - cell viability counter screen (AID 1224840; active = well fitted cell-killing curve with a large enough effect in the repeat runs, not every such curve was filed as active; note: nearly all actives have a fitted effect of over 40% in size; note: potency is the fitted concentration of half-maximal effect)
Method in brief: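 Step one, plate 2,000 PGC/ERR cells per well; step two, incubate 6 h at 37 C/5% CO2; step three, pin-transfer compounds; step four, incubate 17.5 h; step five, add CellTiter-Fluor and read fluorescence after 30 min.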

[10] = biological target: Thyrotropin receptor (Homo sapiens) (UniProt P16473); experiment: qHTS assay to identify small molecule agonists of the thyroid stimulating hormone receptor (TSHR) signaling pathway (AID 1224843; calls by dose curve; note: nearly all actives have a fitted effect of over 45% in size; note: potency is the fitted concentration of half-maximal effect)
Thyrotropin receptor (Homo sapiens), sequence (P16473 whole entry, looked up): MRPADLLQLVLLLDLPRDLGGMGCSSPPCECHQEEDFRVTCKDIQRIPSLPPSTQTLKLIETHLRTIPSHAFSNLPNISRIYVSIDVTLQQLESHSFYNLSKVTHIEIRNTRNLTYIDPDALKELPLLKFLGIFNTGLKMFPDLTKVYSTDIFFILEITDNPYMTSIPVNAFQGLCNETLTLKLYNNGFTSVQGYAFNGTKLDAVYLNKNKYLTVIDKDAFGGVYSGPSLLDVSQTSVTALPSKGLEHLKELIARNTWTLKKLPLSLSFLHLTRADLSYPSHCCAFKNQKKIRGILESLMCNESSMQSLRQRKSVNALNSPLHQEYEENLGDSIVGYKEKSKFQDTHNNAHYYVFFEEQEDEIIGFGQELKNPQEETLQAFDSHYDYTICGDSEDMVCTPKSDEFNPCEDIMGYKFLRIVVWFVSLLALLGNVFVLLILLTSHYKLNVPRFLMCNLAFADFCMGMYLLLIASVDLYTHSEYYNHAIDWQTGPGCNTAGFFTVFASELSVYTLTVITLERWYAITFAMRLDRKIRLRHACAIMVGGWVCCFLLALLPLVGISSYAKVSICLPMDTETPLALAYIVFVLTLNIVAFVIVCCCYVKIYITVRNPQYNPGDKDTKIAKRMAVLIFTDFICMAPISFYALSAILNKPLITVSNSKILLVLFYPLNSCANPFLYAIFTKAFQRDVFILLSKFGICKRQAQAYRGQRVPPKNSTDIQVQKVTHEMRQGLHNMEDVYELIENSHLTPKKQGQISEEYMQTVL
Method in brief: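 TSHR-HEK293 cells in agonist mode, 30 min room-temperature step, then cAMP measured by competitive HTRF (cAMP-d2 with anti-cAMP cryptate) after 1 h at room temperature. Tested at 15 concentrations in triplicate.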

[11] = qHTS assay to identify small molecule agonists of the hypoxia (HIF-1) signaling pathway - cell viability counter screen (AID 1224844; calls by dose curve; note: nearly all actives have a fitted effect of over 50% in size; note: potency is the fitted concentration of half-maximal effect)
Method in brief: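 Tox21 10K compounds were added to HRE-bla ME-180 cells (0.5% dialyzed FBS) and incubated 17 hrs at 37C; ATP-based CellTiter-Glo luminescence then reported cell viability in the same wells.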

[12] = qHTS RealTime-Glo MT Cell Viability Assay in HepG2 cells - 24 hour (AID 1224867); note: nearly all actives have a fitted effect of over 50% in size; note: potency is the fitted concentration of half-maximal effect
Method in brief: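 Luminescence read-out: viable HepG2 cells reduce a prosubstrate to a NanoLuc substrate, giving a signal proportional to live cell number. Reads taken at 0, 8, 16, 24, 32 and 40 h of compound exposure at 37 C.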

[13] = qHTS RealTime-Glo MT Cell Viability Assay in HepG2 cells - 40 hour (AID 1224870); note: nearly all actives have a fitted effect of over 50% in size; note: potency is the fitted concentration of half-maximal effect
Method in brief: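 HepG2 cells (600/well) mixed with RealTime-Glo MT reagent, settled 5 h at 37 C/5% CO2 before compound addition. Nonlytic NanoLuc luminescence from viable-cell prosubstrate reduction read repeatedly during 40 h treatment at 37 C.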

[14] = qHTS assay to identify small molecule antagonists of the constitutive androstane receptor (CAR) signaling pathway - cell viability counter screen (AID 1224837); note: nearly all actives have a fitted effect of over 45% in size
Method in brief: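 Multiplexed cytotoxicity read-out for the CAR antagonist screen: double-stable HepG2-CYP2B6-hCAR cells co-treated with 50 nM CITCO (final) and compound over 15 concentrations, incubated 23 hr, then assessed by CellTiter-Fluor fluorescence.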

[15] = biological target: Nuclear receptor subfamily 1 group I member 3 (Homo sapiens) (UniProt Q14994); experiment: qHTS assay to identify small molecule agonists of the constitutive androstane receptor (CAR) signaling pathway (AID 1224839); note: nearly all actives have a fitted effect of over 15% in size; note: potency is the fitted concentration of half-maximal effect;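 for activation: HepG2 cells stably carrying human CAR and a CYP2B6 luciferase reporter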
Method in brief: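 Using human hepatoma HepG2 cells engineered with hCAR and a CYP2B6-2.2kb reporter, 15-concentration compound series were incubated 24 h alongside PK11195 at 0.75 uM final, with luminescence quantified afterwards.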

[16] = qHTS assay to identify small molecule antagonists of the estrogen related receptor signaling pathway with the pleiotropic PPARgamma coactivator (PGC) from Tox21 10K library (AID 1224841; call rule not given here; note: potency is the fitted concentration of half-maximal effect)
Method in brief: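 Antagonism in this quantitative HTS is taken from loss of luciferase signal in PGC/ERR cells. Cells (2,000/well) are treated with compounds in DMSO after a 6 h settling period and read by One-Glo luminescence after 18 h.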

[17] = qHTS assay to identify small molecule agonists of the estrogen related receptor signaling pathway with the pleiotropic PPARgamma coactivator (PGC) from Tox21 10K library (AID 1224842); note: nearly all actives have a fitted effect of over 15% in size
Method in brief: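 PGC/ERR reporter cell line, 2,000 cells per well, incubated 6 h at 37 C before 23 nL compound in DMSO was added. After 18 h at 37 C, One-Glo luminescence read following 30 min at room temperature.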

[18] = qHTS assay to identify small molecule antagonists of the estrogen related receptor (ERR) signaling pathway from Tox21 library (AID 1224848)
Method in brief: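 ERR reporter cell line (from NTP) seeded 2,000 cells/well, rested 6 h at 37 C/5% CO2, then pin-dosed with compounds in DMSO. After 18 h at 37 C, ONE-Glo added; luminescence read after 30 min at room temperature.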

[19] = qHTS assay to identify small molecule agonists of the estrogen related receptor (ERR) signaling pathway from Tox21 library (AID 1224849; calls by dose curve; note: nearly all actives have a fitted effect of over 15% in size); conditions: ERR reporter cell line, ONE-Glo luciferase, 18 h; at 92.4 µM (top of the series) unless noted
Method in brief: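 Agonist signal is luciferase luminescence from an ERR reporter cell line treated 18 h at 37 C with DMSO-dissolved compounds, read 30 min after ONE-Glo addition at room temperature.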

[20] = qHTS RealTime-Glo MT Cell Viability Assay in HEK293 cells - 32 hour (AID 1224868); note: nearly all actives have a fitted effect of over 50% in size; note: potency is the fitted concentration of half-maximal effect
Method in brief: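 Nonlytic real-time viability readout: viable cells convert prosubstrate to NanoLuc substrate, giving luminescence proportional to live cell number. HEK293, 600 cells/well, compound added after 5 h, continuous culture at 37 C.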

| SMILES | Potency [1] | Potency [2] | Potency [3] | Potency [4] | Potency [5] | Potency [6] | Potency [7] | Potency [8] | Potency [9] | Potency [10] | Potency [11] | Potency [12] | Potency [13] | Potency [14] | Potency [15] | Potency [16] | Potency [17] | Potency [18] | activity change, positive = activation [19] | Potency [20] |
| --- | --- | --- | --- | --- | --- | --- | --- | --- | --- | --- | --- | --- | --- | --- | --- | --- | --- | --- | --- | --- |
| CO/N=C(/C1=NOCCO1)c1ccccc1Oc1ncnc(Oc2ccccc2Cl)c1F | inactive | inactive | inactive | inactive | 12.7 µM (active) | inactive | inactive | – | – | – | – | – | – | – | – | – | – | – | – | – |
| COC(=O)c1cc(Oc2ccc(Cl)cc2Cl)ccc1[N+](=O)[O-] | inactive | inactive | inactive | inactive | – | inactive | inactive | inactive | inactive | inactive | inactive | inactive | inactive | – | – | – | – | – | – | – |
| O=C1C(Cl)=C(Cl)C(=O)C(Cl)=C1Cl | 31.6 µM (active) and 15.9 µM (active) | inactive | – | – | inactive | inactive | 17.3 µM (active) and 19.5 µM (active) | – | 54.3 µM (active) and inactive | 27.2 µM (active) | 54.8 µM (active) and 38.9 µM (active) | – | – | inactive | inactive | 60.9 µM (active) and inactive | inactive | 24.3 µM (active) | -23.7% (inactive) and -49% (inactive) | 24.5 µM (active) and 19.5 µM (active) |
| COc1ccc2[nH]cc(CCN(C(C)C)C(C)C)c2c1 | inactive | inactive | inactive | inactive | inactive | inactive | inactive | inactive | inactive | inactive | inactive | inactive | inactive | – | inactive | – | – | – | – | inactive |
| CSC1=N[C@@](C)(c2ccccc2)C(=O)N1Nc1ccccc1 | inactive | inactive | – | inactive | – | inactive | inactive | – | inactive | – | inactive | inactive | inactive | inactive | 19.3 µM (active) | – | – | – | – | inactive |
| NC(=O)C(Cl)Cl | inactive | – | inactive | inactive | inactive | – | – | inactive | inactive | – | inactive | inactive | inactive | inactive | – | – | – | – | – | inactive |
| O=C(O)[C@H](O)[C@@H](O)C(=O)O | inactive | – | inactive | – | inactive | – | inactive | – | inactive | – | inactive | inactive | inactive | – | – | – | – | – | – | inactive |
| S=C=NCCc1ccccc1 | 40 µM (active) | inactive | – | – | inactive | inactive | 43.7 µM (active) | – | inactive | inactive | inactive | – | – | – | 9.71 µM (active) | – | – | – | – | 49.1 µM (active) |
| FC(F)C(F)(F)OCC(Cn1cncn1)c1ccc(Cl)cc1Cl (stereo not given) | inactive | – | inactive | inactive | 112 µM (active) | inactive | – | – | 60.8 µM (active) | – | inactive | – | – | – | – | – | – | – | – | 21.7 µM (active) |
| CCCCCCCCCCCCCCn1cc[n+](C)c1 | inactive | – | – | – | 12.7 µM (active) and 22.3 µM (active) | inactive | 39 µM (active) and 38.5 µM (active) and inactive | – | 27.4 µM (active) and 30.3 µM (active) | – | 24.6 µM (active) and 43.2 µM (active) and inactive | 24.6 µM (active) and 48.5 µM (active) and inactive | 21.9 µM (active) and 34.3 µM (active) and inactive | – | – | 24.4 µM (active) and 24.1 µM (active) and inactive | inactive | 1.73 µM (active) and 1.35 µM (active) | – | – |
